One may read the AC50 as the concentration giving half of the maximal activity seen. The term IC50 denotes the concentration at which inhibition is half-maximal.

Assay [1] in a line: growth inhibition of DIPG glioma cells, dose response, cell-based, SU-DIPG-XVII, MIPE5.0, CellTiter-Glo, qHTS (AID 1347060).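 On AC50: cells exposed to compound for 48 hours before viability readout.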 The following applies: SU-DIPG-XVII viability, CellTiter-Glo ATP luminescence. (In general: Cellular ATP, detected with luciferase, serves as a proxy for viable cell number.)
The nature of assay [2]: growth inhibition of DIPG glioma cells, dose response, cell-based, SU-DIPG-XIII, MIPE5.0, CellTiter-Glo, qHTS (AID 1347064; cut-off not given, nearly all actives have AC50 up to about 23 µM;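 on AC50: cells exposed to compound for 48 hours before the viability read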). The following applies: SU-DIPG-XIII viability, CellTiter-Glo ATP luminescence.
A short description of assay [3]: viability loss in pontine glioma line – cell-based, SU-DIPG-XXV, MIPE5.0, CellTiter-Glo, qHTS, dose response (AID 1347065).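 Further: cells exposed to compound for 48 hours before ATP readout.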 The conditions noted are these: CellTiter-Glo ATP luminescence.
Assay [4] can be described thus: JHH-DIPG-1 glioma cell viability, MIPE5.0 library, CellTiter-Glo luminescence, qHTS (AID 1347067).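 Further: cells exposed to compound for 48 hours before readout.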 The following applies: JHH-DIPG-1 glioma viability, CellTiter-Glo ATP luminescence.
Assay [5] in a line: SU-DIPG-XXV glioma cell viability, MIPE5.0 library, qHTS (AID 1347068; cut-off not given, nearly all actives have IC50 up to about 30 µM;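 on IC50: cells exposed to compound for 48 hours before viability readout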). For orientation: Quantitative high-throughput screening tests each substance at several concentrations.

Records with an inconclusive call do not appear. The source made the active and inactive calls. Unless noted, cut-off not given; nearly all actives show AC50 up to about 26 µM.

Take `Cn1cncc1C(N)(c1ccc(Cl)cc1)c1ccc2c(c1)c(-c1cccc(Cl)c1)cc(=O)n2C` (stereo not drawn): the concentration at half-maximal activity (AC50) in assay [1] was 18.6 µM (active); in assay [2], 16.6 µM (active); in assay [3], 8.33 µM (active); in assay [4], 18.6 µM (active).

Take `COc1ccc(N2C(=O)N(c3c(C)cccc3Cl)Cc3cnc(Nc4ccc(C5CCN(C)CC5)cc4OC)nc32)nc1`: the AC50 in assay [1] was 3.72 µM (active); in assay [2] it was 9.34 µM (active); in assay [3], 9.34 µM (active); in assay [4], 16.6 µM (active). The IC50 in assay [5] is 14.8 µM (active).

`O=C(/C=C/c1ccc2ccc(C(F)(F)F)cc2n1)c1ccncc1`: the AC50 in assay [1] was 4.17 µM (active); in assay [2], 1.48 µM (active); in assay [3], 2.95 µM (active); in assay [4], 2.35 µM (active). Moreover, the IC50 in assay [5] is 7.42 µM (active).

Regarding `O=C(NOCCO)c1ccc2cncn2c1Nc1ccc(I)cc1F`, the AC50 in assay [1] was 0.148 µM (active); in assay [2] it was 0.148 µM (active); in assay [3], 0.332 µM (active); in assay [4] it was 0.105 µM (active).

As to `Nc1nc(N)c2nc(-c3cccc(Cl)c3)c(N)nc2n1`, the concentration at half-maximal activity (AC50) in assay [1] is 1.32 µM (active); in assay [2] it was 9.34 µM (active); in assay [3], 8.33 µM (active); in assay [4], 16.6 µM (active).

Regarding `O=C1CC[C@H](N2Cc3c(OCc4ccc(CN5CCOCC5)cc4)cccc3C2=O)C(=O)N1`, the result in assay [1], in assay [2], in assay [3], in assay [4] and in assay [5] was inactive.

Take `Cc1ncc(NC(=O)c2cccc(C(F)(F)F)c2)cc1-c1cnc(OC2CCOCC2)c(N2CCOCC2)c1`: the AC50 is 9.34 µM (active) in assay [1], 5.25 µM (active) in assay [2], 14.8 µM (active) in assay [3] and 4.68 µM (active) in assay [4]. Besides, the IC50 in assay [5] was 18.6 µM (active).

For `Cc1ccc(NC(=O)NCc2ccc3c(c2)CN(C2CCC(=O)NC2=O)C3=O)cc1Cl` (stereo not drawn), the AC50 in assay [1] is 0.00742 µM (active); in assay [2] it was 0.00296 µM (active); in assay [3], 0.00186 µM (active); in assay [4] it was 0.00118 µM (active). Further, in assay [5], the half-inhibitory concentration (IC50) was 0.00372 µM (active).

As for `O=C(/C=C\n1cnc(-c2cc(C(F)(F)F)cc(C(F)(F)F)c2)n1)NNc1cnccn1`, the AC50 in assay [1] is 1.66 µM (active); in assay [2], 16.6 µM (active); in assay [3] it was 4.17 µM (active); in assay [4], 16.6 µM (active). In addition, the IC50 in assay [5] was 14.8 µM (active).

As to `COCCNCc1ccc(-c2cc3nccc(Oc4ccc(NC(=O)C5(C(=O)Nc6ccc(F)cc6)CC5)cc4F)c3s2)nc1`, the AC50 was 7.42 µM (active) in assay [1], 5.25 µM (active) in assay [2], 4.68 µM (active) in assay [3] and 8.33 µM (active) in assay [4].

Regarding `CC1=C(c2ccc(O)cc2)[C@H](c2ccc(OCCN3CCCCC3)cc2)Oc2cc(O)ccc21`, the AC50 was 20.9 µM (active) in assay [1], 18.6 µM (active) in assay [2] and 16.6 µM (active) in assay [3]. Further, in assay [4], the outcome was inactive.

Regarding `CCCCCCCOc1ccc(CCC(N)(CO)CO)cc1C(F)(F)F`, the AC50 was 8.33 µM (active) in assay [1], 8.33 µM (active) in assay [2], 9.34 µM (active) in assay [3] and 8.33 µM (active) in assay [4].

`COc1cccc2c1C(=O)c1c(O)c3c(c(O)c1C2=O)C[C@@](O)(/C(CO)=N/NC(=O)CCCCCN1C(=O)C=CC1=O)C[C@@H]3O[C@H]1C[C@H](N)[C@H](O)[C@H](C)O1`: the AC50 was 1.05 µM (active) in assay [1], 4.68 µM (active) in assay [2], 14.8 µM (active) in assay [3] and 2.95 µM (active) in assay [4]. Besides, the IC50 in assay [5] is 18.6 µM (active).

For the molecule `NC(=O)c1cccc2c(NC(CN3CCC3)c3ccc(Cl)c(C(F)(F)F)c3)ncnc12` (stereo not drawn), the AC50 in assay [1] is 11.8 µM (active); in assay [2], 3.72 µM (active); in assay [3], 2.95 µM (active); in assay [4], 11.8 µM (active).

On to `COc1nc(OCc2cccc(-c3ccccc3)c2C)ccc1CNCCNC(C)=O`, for which the AC50 in assay [1] was 7.42 µM (active); in assay [2] it was 8.33 µM (active); in assay [3], 9.34 µM (active); in assay [4], 9.34 µM (active). Besides, in assay [5], the IC50 was 14.8 µM (active).

As for `CC(=O)c1cnc2ccc(-c3cc(Cl)c(O)c(Cl)c3)nc2c1NC1CCC(CN(C)C)CC1` (stereo not drawn), the AC50 in assay [1] was 0.191 µM (active); in assay [2], 0.171 µM (active); in assay [3], 0.121 µM (active); in assay [4], 0.303 µM (active). Also, the IC50 in assay [5] was 0.191 µM (active).

For `C=CC(=O)Nc1cc(N2CCN(CC)CC2)ccc1Nc1cc(N(C)C(=O)Nc2c(Cl)c(OC)cc(OC)c2Cl)ncn1`, the AC50 in assay [1] is 14.8 µM (active); in assay [2], 14.8 µM (active); in assay [3], 18.6 µM (active); in assay [4] it was 20.9 µM (active). Further, in assay [5], the molecule was called inactive.

`CC(C)c1cc(CNc2nc(Nc3cc(C4CC4)[nH]n3)cc(N3CCN(C)CC3)n2)on1`: the AC50 in assay [1] is 0.186 µM (active); in assay [2], 0.166 µM (active); in assay [3] it was 0.0833 µM (active); in assay [4], 0.468 µM (active). For the same molecule, the IC50 in assay [5] is 0.525 µM (active).

On to `CNS(=O)(=O)c1ccc2c(c1)/C(=C/c1[nH]c3c(c1CCCN1CCN(C)CC1)CCCC3)C(=O)N2`, for which the AC50 was 7.42 µM (active) in assay [1], 8.33 µM (active) in assay [2], 7.42 µM (active) in assay [3] and 10.5 µM (active) in assay [4]. Besides, in assay [5], the result was inactive.

As for `[2H]c1nc(C)nc([2H])c1-c1cc(NC[C@@H](C)c2cccc3c(C(=O)NC)ccnc23)ncn1`, the outcome in assay [1], in assay [2], in assay [3], in assay [4] and in assay [5] was inactive.

As for `Clc1cccc(-c2ccc(-c3nnc(CCCc4ccc5cccnc5n4)o3)cc2)c1`, the call in assay [1], in assay [2], in assay [3], in assay [4] and in assay [5] was inactive.

As for `CC(=O)c1cc2c(o1)C(=O)c1ccccc1C2=O`, the AC50 was 3.32 µM (active) in assay [1], 0.934 µM (active) in assay [2], 2.95 µM (active) in assay [3] and 1.66 µM (active) in assay [4]. Further, the IC50 in assay [5] is 2.95 µM (active).

`CO[C@@H](C)Cn1c(=O)n(C)c2cnc3ccc(-c4cncc(C(C)(C)O)c4)cc3c21`: the AC50 in assay [1] is 0.934 µM (active); in assay [2], 1.86 µM (active); in assay [3], 0.59 µM (active); in assay [4] it was 1.05 µM (active). Moreover, the IC50 in assay [5] is 1.48 µM (active).

On to `CC(=O)c1ccc2c(c1)c1cc(C(C)=O)ccc1n2CCNC(C)C`, for which the AC50 in assay [1] is 2.95 µM (active); in assay [2] it was 4.68 µM (active); in assay [3], 3.32 µM (active); in assay [4] it was 2.63 µM (active). Also, in assay [5], the IC50 is 5.9 µM (active).
